Drawing on article PMC5700166, this text covers binding signal for twelve sequences.

Common to all, as to test: protein-binding microarray (PBM); PBM: ~300 nM protein, 6 mM HEPES pH 7.8, 80 mM KCl, 0.5 mM EDTA, 0.5 mM EGTA, 6% glycerol, 35 ng/ul poly-dIdC, 1% milk, 1 h, room temperature; Ap Aiptasia and Nv Nematostella (sea anemones) / Co Capsaspora / Aq Amphimedon (sponge) / Dm Drosophila / Hu human; RHD is the Rel homology domain; high values mean tight binding
Settings in all cases: dsDNA, one strand shown

For one assay, the target named is T1, GST-Ap-NF-kB RHD (Exaiptasia pallida (Aiptasia), UniProt A0A913YAJ5 2-422).
T1 sequence: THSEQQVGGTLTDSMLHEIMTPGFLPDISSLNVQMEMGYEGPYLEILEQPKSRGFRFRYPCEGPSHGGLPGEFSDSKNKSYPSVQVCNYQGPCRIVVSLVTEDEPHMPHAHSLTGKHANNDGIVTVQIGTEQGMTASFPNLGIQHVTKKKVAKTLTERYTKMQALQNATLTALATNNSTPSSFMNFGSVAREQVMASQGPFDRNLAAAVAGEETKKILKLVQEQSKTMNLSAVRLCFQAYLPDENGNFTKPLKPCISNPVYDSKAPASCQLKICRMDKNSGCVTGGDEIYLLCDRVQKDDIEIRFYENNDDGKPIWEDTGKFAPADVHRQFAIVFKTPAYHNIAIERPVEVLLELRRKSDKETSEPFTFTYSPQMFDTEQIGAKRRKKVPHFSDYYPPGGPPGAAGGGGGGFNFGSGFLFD

Assay [1] has as its target T2, GST-Nv-NF-kB (Cys allele) (Nematostella vectensis, UniProt E5G601 2-411).
T2 sequence: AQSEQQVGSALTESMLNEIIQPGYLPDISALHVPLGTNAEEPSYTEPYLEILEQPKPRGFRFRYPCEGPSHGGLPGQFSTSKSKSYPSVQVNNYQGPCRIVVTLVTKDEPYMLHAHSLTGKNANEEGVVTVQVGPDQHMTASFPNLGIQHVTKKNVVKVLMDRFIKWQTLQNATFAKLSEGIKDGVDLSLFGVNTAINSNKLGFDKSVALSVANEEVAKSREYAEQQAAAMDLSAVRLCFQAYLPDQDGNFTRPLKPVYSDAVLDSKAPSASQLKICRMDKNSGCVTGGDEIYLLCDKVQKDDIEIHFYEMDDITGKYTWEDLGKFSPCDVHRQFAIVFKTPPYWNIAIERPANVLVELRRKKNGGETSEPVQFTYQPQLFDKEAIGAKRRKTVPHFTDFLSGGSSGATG

Assay [2] has as its target T3, GST-Nv-NF-kB (Ser allele) (Nematostella vectensis, UniProt A7UNT2 2-411).
T3 sequence: T2 sequence with Q21R, C66S, S207N, E215Q, V217A, E225K, A268E, D399E

Another assay concerns the target T4, GST-Co-NF-kB (Capsaspora owczarzaki, UniProt F1ARL5 200-546).
T4 sequence: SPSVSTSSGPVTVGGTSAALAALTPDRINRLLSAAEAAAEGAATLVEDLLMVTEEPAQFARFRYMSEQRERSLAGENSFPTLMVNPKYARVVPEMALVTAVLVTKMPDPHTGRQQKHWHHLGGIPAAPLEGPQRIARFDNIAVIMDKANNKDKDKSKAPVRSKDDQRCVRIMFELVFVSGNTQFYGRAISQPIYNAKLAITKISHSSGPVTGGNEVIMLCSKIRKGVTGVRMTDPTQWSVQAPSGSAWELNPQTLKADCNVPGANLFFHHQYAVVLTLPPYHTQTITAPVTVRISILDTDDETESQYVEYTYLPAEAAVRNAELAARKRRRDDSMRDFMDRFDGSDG

A further assay concerns the target T5, GST-Dm-Relish (Drosophila melanogaster, UniProt Q94527 99-473).
T5 sequence: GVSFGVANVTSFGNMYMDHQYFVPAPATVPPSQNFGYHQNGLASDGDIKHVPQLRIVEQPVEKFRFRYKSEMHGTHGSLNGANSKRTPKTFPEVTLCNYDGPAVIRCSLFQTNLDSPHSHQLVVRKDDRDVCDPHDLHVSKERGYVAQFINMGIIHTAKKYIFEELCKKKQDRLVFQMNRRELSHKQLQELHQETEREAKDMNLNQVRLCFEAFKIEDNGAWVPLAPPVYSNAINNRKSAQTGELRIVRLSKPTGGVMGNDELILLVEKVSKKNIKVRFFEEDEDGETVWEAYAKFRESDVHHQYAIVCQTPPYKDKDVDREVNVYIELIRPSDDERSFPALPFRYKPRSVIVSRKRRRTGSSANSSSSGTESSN

Another assay addresses T6, GST-Aq-NF-kB (Amphimedon queenslandica, UniProt A9Y5G7 2-389).
T6 sequence: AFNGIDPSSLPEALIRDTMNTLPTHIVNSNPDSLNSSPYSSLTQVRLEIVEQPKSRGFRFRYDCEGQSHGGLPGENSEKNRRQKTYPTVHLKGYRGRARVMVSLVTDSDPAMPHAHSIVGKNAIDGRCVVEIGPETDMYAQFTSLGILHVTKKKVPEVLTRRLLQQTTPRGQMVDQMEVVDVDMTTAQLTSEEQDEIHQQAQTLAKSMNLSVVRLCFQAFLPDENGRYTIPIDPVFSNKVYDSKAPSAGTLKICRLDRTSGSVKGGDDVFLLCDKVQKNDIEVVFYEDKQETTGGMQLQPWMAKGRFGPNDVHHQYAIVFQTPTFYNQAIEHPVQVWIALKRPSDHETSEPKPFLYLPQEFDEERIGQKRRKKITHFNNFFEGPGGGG

Another assay addresses GST-Hu-p50 (Homo sapiens, UniProt P19838 7-356).

Where a chain is given by its changes, count along the chain named.

Sequence of GST-Hu-p50 (P19838 7-356): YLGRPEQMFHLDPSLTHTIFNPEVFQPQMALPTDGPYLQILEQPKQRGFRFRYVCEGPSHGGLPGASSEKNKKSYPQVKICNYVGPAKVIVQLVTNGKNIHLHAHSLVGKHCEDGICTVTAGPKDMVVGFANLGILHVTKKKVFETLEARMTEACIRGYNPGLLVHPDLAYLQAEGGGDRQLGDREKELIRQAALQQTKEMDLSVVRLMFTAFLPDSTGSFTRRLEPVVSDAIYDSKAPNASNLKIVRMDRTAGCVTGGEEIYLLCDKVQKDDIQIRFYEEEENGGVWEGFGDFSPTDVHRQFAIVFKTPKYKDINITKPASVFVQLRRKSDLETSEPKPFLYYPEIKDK

Turning to “CCGATTAACATCACGGGAATACCTGATGTTAATCGGGTCTTGATTCGCTTGACGCTGCTG”, the binding signal in the assay with GST-Ap-NF-kB RHD came to 4.13 z-score; in assay [1], 3.29 z-score; in assay [2], 2.87 z-score; with GST-Co-NF-kB it was 3.47 z-score; with GST-Dm-Relish, 6.3 z-score; with GST-Aq-NF-kB, 5.81 z-score. For the same sequence, in the assay with GST-Hu-p50, the binding signal amounted to 1.75 z-score.

Turning to “CCGATTAACATCACGTTTTCCCCTGATGTTAATCGGGTCTTGATTCGCTTGACGCTGCTG”, the binding signal with GST-Ap-NF-kB RHD is 7.13 z-score; in assay [1] it was 7.87 z-score; in assay [2] it was 10.1 z-score; with GST-Co-NF-kB, 8.47 z-score; with GST-Dm-Relish it was 4.49 z-score; with GST-Aq-NF-kB, 5.5 z-score. The sequence also came in with a binding signal with GST-Hu-p50 of 5.96 z-score.

Consider “CCGATTAACATCAAGATACCCCCTGATGTTAATCGGGTCTTGATTCGCTTGACGCTGCTG”, for which the binding signal in the assay with GST-Ap-NF-kB RHD was determined as 7.1 z-score; in assay [1] it was 4.31 z-score; in assay [2], 5.25 z-score; with GST-Co-NF-kB it was 4.96 z-score; in the assay with GST-Dm-Relish, 4.14 z-score; with GST-Aq-NF-kB, 4.36 z-score. For the same sequence, in the assay with GST-Hu-p50, the binding signal stood at 4.66 z-score.

“CCGATTAACATCAAATGCCCCCCTGATGTTAATCGGGTCTTGATTCGCTTGACGCTGCTG”: the binding signal worked out at 5.13 z-score with GST-Ap-NF-kB RHD; 4.38 z-score in assay [1]; 3.91 z-score in assay [2]; 5.28 z-score with GST-Co-NF-kB; 4.71 z-score with GST-Dm-Relish; 5.31 z-score in the assay with GST-Aq-NF-kB. Further, the binding signal in the assay with GST-Hu-p50 was found to be 4.49 z-score.

Regarding “CCGATTAACATCAGGGGATGTACTGATGTTAATCGGGTCTTGATTCGCTTGACGCTGCTG”, the binding signal with GST-Ap-NF-kB RHD stood at 4.43 z-score; in assay [1], 4.79 z-score; in assay [2] it was 5.58 z-score; in the assay with GST-Co-NF-kB, 3.02 z-score; with GST-Dm-Relish it was 9.92 z-score; in the assay with GST-Aq-NF-kB, 5.33 z-score. This sequence displayed a binding signal with GST-Hu-p50 of 4.4 z-score.

As for “CCGATTAACATCACGGGGAAATCTGATGTTAATCGGGTCTTGATTCGCTTGACGCTGCTG”, the binding signal came out at 7.76 z-score in the assay with GST-Ap-NF-kB RHD; 8.56 z-score in assay [1]; 10.6 z-score in assay [2]; 10.1 z-score in the assay with GST-Co-NF-kB; 6.19 z-score with GST-Dm-Relish; 6.37 z-score in the assay with GST-Aq-NF-kB. This sequence also had a binding signal with GST-Hu-p50 of 6.25 z-score.

“CCGATTAACATCAAACAATCCCCTGATGTTAATCGGGTCTTGATTCGCTTGACGCTGCTG”: the binding signal with GST-Ap-NF-kB RHD turned out to be 7.46 z-score; in assay [1], 7.94 z-score; in assay [2] it was 9.07 z-score; with GST-Co-NF-kB, 3.49 z-score; in the assay with GST-Dm-Relish, 5.32 z-score; with GST-Aq-NF-kB, 6.2 z-score. The binding signal with GST-Hu-p50 was 6.29 z-score.

As for “CCGATTAACATCAGAATCCCCCCTGATGTTAATCGGGTCTTGATTCGCTTGACGCTGCTG”, the binding signal was found to be 9.22 z-score with GST-Ap-NF-kB RHD; 7.84 z-score in assay [1]; 8.55 z-score in assay [2]; 7.63 z-score with GST-Co-NF-kB; 8.81 z-score in the assay with GST-Dm-Relish; 7.37 z-score with GST-Aq-NF-kB. In addition, the binding signal with GST-Hu-p50 worked out at 7.06 z-score.

Regarding “CCGATTAACATCAGGGGGTTCCATGATGTTAATCGGGTCTTGATTCGCTTGACGCTGCTG”, the binding signal with GST-Ap-NF-kB RHD came to 7.79 z-score; in assay [1], 5.3 z-score; in assay [2] it was 5.6 z-score; with GST-Co-NF-kB it was 1.97 z-score; in the assay with GST-Dm-Relish it was 9.47 z-score; in the assay with GST-Aq-NF-kB, 6.05 z-score. Moreover, in the assay with GST-Hu-p50, the binding signal was determined as 5.73 z-score.

Turning to “CCGATTAACATCACCCCGTCCCCTGATGTTAATCGGGTCTTGATTCGCTTGACGCTGCTG”, the binding signal with GST-Ap-NF-kB RHD worked out at 4.62 z-score; in assay [1], 3.83 z-score; in assay [2], 3.99 z-score; with GST-Co-NF-kB, 3.98 z-score; with GST-Dm-Relish, 2.65 z-score; with GST-Aq-NF-kB, 4.15 z-score. In the assay with GST-Hu-p50, this sequence yielded a binding signal of 3.21 z-score.

On to “CCGATTAACATCACGGGAAATTCTGATGTTAATCGGGTCTTGATTCGCTTGACGCTGCTG”, for which the binding signal in the assay with GST-Ap-NF-kB RHD was found to be 5.1 z-score; in assay [1], 6.52 z-score; in assay [2] it was 5.98 z-score; with GST-Co-NF-kB it was 5.06 z-score; with GST-Dm-Relish, 3.57 z-score; with GST-Aq-NF-kB it was 6.47 z-score. In the assay with GST-Hu-p50, the binding signal was determined as 4.83 z-score.

Take “CCGATTAACATCAGGGGAAGTACTGATGTTAATCGGGTCTTGATTCGCTTGACGCTGCTG”: the binding signal is 7.14 z-score with GST-Ap-NF-kB RHD; 8.22 z-score in assay [1]; 9.13 z-score in assay [2]; 5.32 z-score with GST-Co-NF-kB; 10.7 z-score with GST-Dm-Relish; 7.89 z-score in the assay with GST-Aq-NF-kB. The sequence also gave a binding signal in the assay with GST-Hu-p50 of 6.9 z-score.
